{
  "source": "PubChem BioAssay AID1159580",
  "about": "(chemical genetic matrix, 2015)",
  "assay": "chemical genetic growth profiling, strain panel (AID 1159580);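 further: tested at 20 µM; growth read once vehicle control cultures reached saturation at 30 °C; 1 = growth at the plate median or of vehicle wells; lower values mean less growth of the strain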",
  "settings": "growth OD",
  "note": "Out of some 5,500 compounds screened, about 2,000 (36%) were called active. Another 18% or so got no clear call; they are omitted. This is one part of the list. Values without a mark were called inactive. No stated cut-off is given here; in the data, active means normalized growth mostly below about 0.91 (no sharp cut-off); inconclusive means no clear call, values can overlap the other calls; inactive means mostly above about 0.92.",
  "data": [
    {"smiles": "CC(C)(C)CC(C)(C)c1ccc(O)c(Cc2ccc(Cl)cc2Cl)c1", "values": [
      {"measurement": "normalized growth", "setting": "S. cerevisiae deletion strains, locus YJR075W, strain HOC1, hits give low values", "value": 1.01},
      {"measurement": "normalized growth", "setting": "S. cerevisiae deletion strains, locus YKL009W, strain mrt4, hits give low values", "value": 1.01},
      {"measurement": "normalized growth", "setting": "S. cerevisiae deletion strains, locus YKL068W, hits give low values", "value": 1.02},
      {"measurement": "normalized growth", "setting": "S. cerevisiae deletion strains, locus YKL085W, strain MDH1 (second series), hits give low values", "value": 1.01},
      {"measurement": "normalized growth", "setting": "S. cerevisiae deletion strains, locus YKL085W, strain MDH1, hits give low values", "value": 1.01},
      {"measurement": "normalized growth", "setting": "S. cerevisiae deletion strains, locus YKL160W, strain elf1, hits give low values", "value": 1},
      {"measurement": "normalized growth", "setting": "S. cerevisiae deletion strains, locus YKL190W, strain CNB1, hits give low values", "value": 1},
      {"measurement": "normalized growth", "setting": "S. cerevisiae deletion strains, locus YKR001C, strain vps1, hits give low values", "value": 1.01},
      {"measurement": "normalized growth", "setting": "S. cerevisiae deletion strains, locus YKR026C, strain gcn3, hits give low values", "value": 1.02},
      {"measurement": "normalized growth", "setting": "S. cerevisiae deletion strains, locus YKR091W, strain srl3, hits give low values", "value": 1.02},
      {"measurement": "normalized growth", "setting": "S. cerevisiae deletion strains, locus YLL001W, strain dnm1, hits give low values", "value": 1.04},
      {"measurement": "normalized growth", "setting": "S. cerevisiae deletion strains, locus YLL026W, hits give low values", "value": 1.01},
      {"measurement": "normalized growth", "setting": "S. cerevisiae deletion strains, locus YLL041C, strain sdh2, hits give low values", "value": 1.02},
      {"measurement": "normalized growth", "setting": "S. cerevisiae deletion strains, locus YLR027C, strain aat2, hits give low values", "value": 1.01},
      {"measurement": "normalized growth", "setting": "S. cerevisiae deletion strains, locus YLR039C, strain RIC1, hits give low values", "value": 0.985},
      {"measurement": "normalized growth", "setting": "S. cerevisiae deletion strains, locus YLR058C, strain SHM2, hits give low values", "value": 1.01},
      {"measurement": "normalized growth", "setting": "S. cerevisiae deletion strains, locus YLR102C, strain apc9, hits give low values", "value": 1.01},
      {"measurement": "normalized growth", "setting": "S. cerevisiae deletion strains, locus YLR113W, strain HOG1, hits give low values", "value": 1.03},
      {"measurement": "normalized growth", "setting": "S. cerevisiae deletion strains, locus YLR221C, strain rsa3, hits give low values", "value": 0.995},
      {"measurement": "normalized growth", "setting": "S. cerevisiae deletion strains, locus YLR258W, strain gsy2, hits give low values", "value": 1.02},
      {"measurement": "normalized growth", "setting": "S. cerevisiae deletion strains, locus YLR262C, strain YPT6 (second series), hits give low values", "value": 0.981},
      {"measurement": "normalized growth", "setting": "S. cerevisiae deletion strains, locus YLR262C, strain YPT6, hits give low values", "value": 0.974},
      {"measurement": "normalized growth", "setting": "S. cerevisiae deletion strains, locus YLR268W, strain sec22, hits give low values", "value": 1.01},
      {"measurement": "normalized growth", "setting": "S. cerevisiae deletion strains, locus YLR320W, strain mms22, hits give low values", "value": 1.02},
      {"measurement": "normalized growth", "setting": "S. cerevisiae deletion strains, locus YLR330W, strain CHS5, hits give low values", "value": 0.999},
      {"measurement": "normalized growth", "setting": "S. cerevisiae deletion strains, locus YLR342W, strain FKS1 (second series), hits give low values", "value": 0.995},
      {"measurement": "normalized growth", "setting": "S. cerevisiae deletion strains, locus YLR342W, strain FKS1, hits give low values", "value": 1.01},
      {"measurement": "normalized growth", "setting": "S. cerevisiae deletion strains, locus YLR357W, strain rsc2, hits give low values", "value": 1.05},
      {"measurement": "normalized growth", "setting": "S. cerevisiae deletion strains, locus YLR370C, strain arc18, hits give low values", "value": 1.03},
      {"measurement": "normalized growth", "setting": "S. cerevisiae deletion strains, locus YLR371W, strain rom2, hits give low values", "value": 1.01},
      {"measurement": "normalized growth", "setting": "S. cerevisiae deletion strains, locus YLR384C, strain iki3, hits give low values", "value": 1.03},
      {"measurement": "normalized growth", "setting": "S. cerevisiae deletion strains, locus YLR418C, strain cdc73, hits give low values", "value": 1.02},
      {"measurement": "normalized growth", "setting": "S. cerevisiae deletion strains, locus YML016C, strain PPZ1, hits give low values", "value": 1.01},
      {"measurement": "normalized growth", "setting": "S. cerevisiae deletion strains, locus YML032C, strain rad52, hits give low values", "value": 1.02},
      {"measurement": "normalized growth", "setting": "S. cerevisiae deletion strains, locus YML120C, strain ndi1, hits give low values", "value": 1},
      {"measurement": "normalized growth", "setting": "S. cerevisiae deletion strains, locus YML124C, strain tub3, hits give low values", "value": 1.02},
      {"measurement": "normalized growth", "setting": "S. cerevisiae deletion strains, locus YMR058W, strain fet3, hits give low values", "value": 1.01},
      {"measurement": "normalized growth", "setting": "S. cerevisiae deletion strains, locus YMR078C, strain ctf18, hits give low values", "value": 1.01},
      {"measurement": "normalized growth", "setting": "S. cerevisiae deletion strains, locus YMR125W, strain sto1, hits give low values", "value": 1.02},
      {"measurement": "normalized growth", "setting": "S. cerevisiae deletion strains, locus YMR129W, hits give low values", "value": 0.998},
      {"measurement": "normalized growth", "setting": "S. cerevisiae deletion strains, locus YMR205C, strain PFK2, hits give low values", "value": 1.01},
      {"measurement": "normalized growth", "setting": "S. cerevisiae deletion strains, locus YMR223W, strain ubp8, hits give low values", "value": 1.01},
      {"measurement": "normalized growth", "setting": "S. cerevisiae deletion strains, locus YMR231W, strain pep5, hits give low values", "value": 1.03},
      {"measurement": "normalized growth", "setting": "S. cerevisiae deletion strains, locus YMR263W, strain SAP30, hits give low values", "value": 0.998},
      {"measurement": "normalized growth", "setting": "S. cerevisiae deletion strains, locus YMR307W, strain GAS1, hits give low values", "value": 0.972},
      {"measurement": "normalized growth", "setting": "S. cerevisiae deletion strains, locus YNL067W, strain RPL9B, hits give low values", "value": 1.01},
      {"measurement": "normalized growth", "setting": "S. cerevisiae deletion strains, locus YNL071W, strain lat1, hits give low values", "value": 1.03},
      {"measurement": "normalized growth", "setting": "S. cerevisiae deletion strains, locus YNL128W, strain TEP1, hits give low values", "value": 1.02},
      {"measurement": "normalized growth", "setting": "S. cerevisiae deletion strains, locus YNL153C, strain GIM3, hits give low values", "value": 1},
      {"measurement": "normalized growth", "setting": "S. cerevisiae deletion strains, locus YNL183C, strain NPR1, hits give low values", "value": 0.973},
      {"measurement": "normalized growth", "setting": "S. cerevisiae deletion strains, locus YNL209W, strain ssb2, hits give low values", "value": 1.02},
      {"measurement": "normalized growth", "setting": "S. cerevisiae deletion strains, locus YNL233W, strain BNI4, hits give low values", "value": 1.01},
      {"measurement": "normalized growth", "setting": "S. cerevisiae deletion strains, locus YNL248C, strain rpa49, hits give low values", "value": 1.01},
      {"measurement": "normalized growth", "setting": "S. cerevisiae deletion strains, locus YNL250W, strain rad50, hits give low values", "value": 1.02},
      {"measurement": "normalized growth", "setting": "S. cerevisiae deletion strains, locus YNL271C, strain bni1, hits give low values", "value": 1.02},
      {"measurement": "normalized growth", "setting": "S. cerevisiae deletion strains, locus YNL298W, strain CLA4, hits give low values", "value": 1.03},
      {"measurement": "normalized growth", "setting": "S. cerevisiae deletion strains, locus YNL307C, strain MCK1, hits give low values", "value": 1.02},
      {"measurement": "normalized growth", "setting": "S. cerevisiae deletion strains, locus YNL322C, strain KRE1 (second series), hits give low values", "value": 1.02},
      {"measurement": "normalized growth", "setting": "S. cerevisiae deletion strains, locus YNR049C, strain mso1, hits give low values", "value": 1.02},
      {"measurement": "normalized growth", "setting": "S. cerevisiae deletion strains, locus YNR052C, strain pop2, hits give low values", "value": 1.01},
      {"measurement": "normalized growth", "setting": "S. cerevisiae deletion strains, locus YOL006C, strain TOP1, hits give low values", "value": 0.836},
      {"measurement": "normalized growth", "setting": "S. cerevisiae deletion strains, locus YOL012C, strain htz1", "value": 0.945},
      {"measurement": "normalized growth", "setting": "S. cerevisiae deletion strains, locus YOL147C, strain pex11, hits give low values", "value": 1.02},
      {"measurement": "normalized growth", "setting": "S. cerevisiae deletion strains, locus YOR001W, strain rrp6, hits give low values", "value": 1.01},
      {"measurement": "normalized growth", "setting": "S. cerevisiae deletion strains, locus YOR061W, strain CKA2, hits give low values", "value": 1.01},
      {"measurement": "normalized growth", "setting": "S. cerevisiae deletion strains, locus YOR069W, strain VPS5, hits give low values", "value": 1.01},
      {"measurement": "normalized growth", "setting": "S. cerevisiae deletion strains, locus YOR070C, strain gyp1, hits give low values", "value": 1.01},
      {"measurement": "normalized growth", "setting": "S. cerevisiae deletion strains, locus YOR080W, strain dia2, hits give low values", "value": 1.03},
      {"measurement": "normalized growth", "setting": "S. cerevisiae deletion strains, locus YOR083W, strain WHI5, hits give low values", "value": 0.989},
      {"measurement": "normalized growth", "setting": "S. cerevisiae deletion strains, locus YOR106W, strain vam3, hits give low values", "value": 0.988},
      {"measurement": "normalized growth", "setting": "S. cerevisiae deletion strains, locus YOR136W, strain idh2, hits give low values", "value": 1.02},
      {"measurement": "normalized growth", "setting": "S. cerevisiae deletion strains, locus YOR144C, strain elg1, hits give low values", "value": 1.01},
      {"measurement": "normalized growth", "setting": "S. cerevisiae deletion strains, locus YOR184W, strain ser1, hits give low values", "value": 1.01},
      {"measurement": "normalized growth", "setting": "S. cerevisiae deletion strains, locus YOR231W, strain MKK1, hits give low values", "value": 1.03},
      {"measurement": "normalized growth", "setting": "S. cerevisiae deletion strains, locus YOR265W, strain rbl2, hits give low values", "value": 1.01},
      {"measurement": "normalized growth", "setting": "S. cerevisiae deletion strains, locus YOR270C, strain vph1, hits give low values", "value": "0.766 (active)"},
      {"measurement": "normalized growth", "setting": "S. cerevisiae deletion strains, locus YOR290C, strain snf2, hits give low values", "value": 1.02},
      {"measurement": "normalized growth", "setting": "S. cerevisiae deletion strains, locus YOR316C, strain cot1, hits give low values", "value": 1.01},
      {"measurement": "normalized growth", "setting": "S. cerevisiae deletion strains, locus YPL051W, strain arl3, hits give low values", "value": 1},
      {"measurement": "normalized growth", "setting": "S. cerevisiae deletion strains, locus YPL078C, strain atp4, hits give low values", "value": 1.02},
      {"measurement": "normalized growth", "setting": "S. cerevisiae deletion strains, locus YPL106C, strain sse1, hits give low values", "value": 1.04},
      {"measurement": "normalized growth", "setting": "S. cerevisiae deletion strains, locus YPL240C, strain hsp82, hits give low values", "value": 1},
      {"measurement": "normalized growth", "setting": "S. cerevisiae deletion strains, locus YPL241C, strain CIN2, hits give low values", "value": 1},
      {"measurement": "normalized growth", "setting": "S. cerevisiae deletion strains, locus YPL256C, strain CLN2, hits give low values", "value": 1.04},
      {"measurement": "normalized growth", "setting": "S. cerevisiae deletion strains, locus YPR119W, strain clb2, hits give low values", "value": 1.01},
      {"measurement": "normalized growth", "setting": "S. cerevisiae deletion strains, locus YPR141C, strain kar3, hits give low values", "value": 1.01},
      {"measurement": "normalized growth", "setting": "S. cerevisiae deletion strains, locus YPR163C, strain tif3, hits give low values", "value": 1.02},
      {"measurement": "normalized growth", "setting": "S. cerevisiae deletion strains, locus YPR167C, strain met16, hits give low values", "value": 1.02},
      {"measurement": "normalized growth", "setting": "S. cerevisiae deletion strains, strain wtn01, hits give low values", "value": 1.01},
      {"measurement": "normalized growth", "setting": "S. cerevisiae strains, strain wild type, hits give low values", "value": 1}
    ]}
  ]
}
